As a reminder, the AC50 is the midpoint of the concentration-response curve, whichever way the signal moves.

Here are results for twelve compounds from PubChem BioAssay (EPA / NIEHS).

A short description of assay [1]: CCTE_Shafer_MEA_acute_spike_number: CCTE's Neural Acute Assay for Total Number of Spikes, Shafer Lab (AID 2284008). A digest of the protocol: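 Using an adaptive detector set to 8x rms noise, spikes were counted in 40-min windows before and after compound addition (0.03-40 uM) to rat cortical networks at 37 C; the well-level change from baseline was analysed relative to DMSO.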

Assay [2] is described as follows: CCTE_Shafer_MEA_acute_firing_rate_mean: CCTE's Neural Acute Assay for Mean Firing Rate, Shafer Lab (AID 2284009).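 Also: analyzed for loss of signal so actives lower firing rate relative to DMSO.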 A digest of the protocol:
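Rat cortical neuron cultures matured to DIV 13 or 15, equilibrated 20 min at 37 C, then recorded 40 min for baseline. Compound (0.03-40 uM) added and a further 40 min recorded; percent change in mean firing rate calculated per well.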

Assay [3] in a line: CCTE_Harrill_HTTr_Apoptosis_MCF7: CCTE's 6-hour Apoptosis Assessment for the High-Throughput Transcriptomics (HTTr) Platform, in MCF-7 cells cultured in DMEM + 10% fetal bovine serum, Harrill Lab (AID 2284011). The method, boiled down: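 Apoptosis in MCF-7 cells grown in DMEM with 10% fetal bovine serum was scored after a six hour exposure by high content imaging of caspase-3/7 activation (CellEvent Caspase 3/7 Green), with DMSO serving as negative control and baseline.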

Assay [4] in a line: CCTE_Harrill_HTTr_CellCount_MCF7: CCTE's Cell Proliferation Assessment for the High-Throughput Transcriptomics (HTTr) Platform, Harrill Lab (AID 2284012; active = hit-call score of the fitted dose curve at least 0.9, where 1 is the maximum;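 also: count of Hoechst-stained nuclei per well by high-content imaging in MCF-7 cells; cells exposed to compound for six hours; intended direction is loss of nuclei count meaning fewer cells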). A digest of the protocol: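 Readout: Hoechst nuclear count by high-content imaging. MCF-7, 8-point dilution series, 6 h exposure. Bidirectional fit vs DMSO baseline.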
Assay [5] can be described thus: CCTE_Shafer_MEA_acute_burst_number: CCTE's Neural Acute Assay for Single-Electrode Bursts, Shafer Lab (AID 2284013). The method, boiled down:
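Percent change in single-electrode burst number per well, from 40-min recordings taken before and after adding compound (0.03-40 uM) to primary rat cortical neurons on MEA plates at DIV 13 or 15, 37 C.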

Assay [6] is described as follows: CCTE_Shafer_MEA_acute_burst_duration_mean: CCTE's Neural Acute Assay for Mean Burst Duration, Shafer Lab (AID 2284014).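 Also: hits are decreases in mean burst duration relative to DMSO controls.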 A digest of the protocol: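 Rat cortical cultures, DIV 13/15; 40 min baseline, then 40 min with compound (0.03-40 uM), 37 C. Spikes: 300-5000 Hz band-pass, 8x rms threshold. Read-out: % change in mean single-electrode burst duration, DMSO-referenced, loss direction.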

Assay [7] is described as follows: CCTE_Shafer_MEA_acute_per_burst_spike_number_mean: CCTE's Neural Acute Assay for Average Number of Spikes Per Burst, Shafer Lab (AID 2284015).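 Also: hits are decreases in mean spikes per burst versus baseline.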 A digest of the protocol:
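We recorded spontaneous network firing of rat cortical neurons for 40 min before and 40 min during exposure to compound at 0.03-40 uM, at 37 C. Spikes were detected adaptively at 8x rms noise, and the change in average spikes per burst was fitted against DMSO.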

Assay [8] in a line: CCTE_Shafer_MEA_acute_interburst_interval_mean: CCTE's Neural Acute Assay for Mean Interburst Interval, Shafer Lab (AID 2284016).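 Also: percent change of mean interburst interval versus each well's own pre-dose baseline; curves fitted for decrease in interburst interval relative to DMSO.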 The method, boiled down: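 MEA recording of spontaneous network bursting in primary rat cortical cultures; mean interburst interval was compared before and after a 40-min compound exposure (0.03-40 uM) and expressed as percent change, relative to DMSO.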

Assay [9] in a line: CCTE_Shafer_MEA_acute_burst_percentage_mean: CCTE's Neural Acute Assay for Percentage of Spikes in a Burst, Shafer Lab (AID 2284017). The method, boiled down:
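Compounds were tested at 0.03-40 uM on primary rat cortical neuron networks grown over microelectrodes, with at least three wells per compound. Spontaneous firing was recorded for 40 min before and 40 min after dosing, and the change in burst percentage was computed per well.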

Assay [10] is described as follows: CCTE_Shafer_MEA_acute_burst_percentage_std: CCTE's Neural Acute Assay for Standard Deviation of Burst Percentage, Shafer Lab (AID 2284018).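 Also: fitted in the negative direction so actives lower burst percentage SD.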 A digest of the protocol:
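Rat primary cortical neurons on 48-well MEAs, DIV 13 or 15, 37 C. 40-min baseline then 40-min recording with compound (0.03-40 uM); well-level SD of per-electrode burst spike percentage, expressed as percent change from baseline.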

Assay [11] in a line: CCTE_Shafer_MEA_acute_per_network_burst_spike_number_mean: CCTE's Neural Acute Assay for Average Number of Spikes in a Network Burst, Shafer Lab (AID 2284019). A digest of the protocol:
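Rat cortical cultures, DIV 13/15; spike threshold 8x rms noise, 300-5000 Hz band-pass, 12.5 kHz sampling; wells need >/= 10 active electrodes. Compound 0.03-40 uM, 40 min, 37 C; % change vs own baseline, DMSO negative control.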

Assay [12] in a line: CCTE_Shafer_MEA_acute_per_network_burst_spike_number_std: CCTE's Neural Acute Assay for Standard Deviation of Number of Spikes in a Network Burst, Shafer Lab (AID 2284020).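 Also: fitted for decrease in spike-number SD versus DMSO so actives lower it.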 The method, boiled down: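 Rat cortical cultures, DIV 13/15, 37 C; 20-min stabilisation, 40-min baseline, compound 0.03-40 uM, 40-min re-record. Spikes detected at 8x rms noise (300-5000 Hz band-pass). Readout: % change from baseline in per-burst spike-number SD.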

Assay [13] is described as follows: CCTE_Shafer_MEA_acute_per_network_burst_electrodes_number_mean: CCTE's Neural Acute Assay for Mean Number of Electrodes in a Network Burst, Shafer Lab (AID 2284021).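 Also: curves fitted for decreases only so hits reduce electrodes per burst.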 A digest of the protocol: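 Percent change from baseline in average electrode count per network burst, rat cortical cultures on 48-well MEAs; 40-min recordings each side of exposure, DIV 13 or 15; threshold 8x rms noise; DMSO as negative control.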

Assay [14] can be described thus: CCTE_Shafer_MEA_acute_network_burst_percentage: CCTE's Neural Acute Assay for Percentage of Network Bursts, Shafer Lab (AID 2284022).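 Also: curves fitted for loss so actives lower network burst percentage.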 A digest of the protocol:
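On DIV 13 or 15, at least three wells of rat cortical neurons per compound are dosed at 0.03-40 uM. Spontaneous firing is detected at 8x rms noise for 40 min before and after dosing at 37 C. The percent change in network-burst spike share is reported.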

The test system of the next assay is DIO1 (gene 1733). In words: CCTE_GLTED_hDIO1: CCTE's human Deiodinase 1 (DIO1) Inhibition Assay, Great Lakes Toxicology and Ecology Division (GLTED) Lab (AID 2283987; active = hit-call score of the fitted dose curve at least 0.9, where 1 is the maximum;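 also: isolated human DIO1 enzyme in a cell-free setup rather than cells; enzyme activity read as free iodide liberated from substrate via Sandell-Kolthoff colorimetry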). A digest of the protocol: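 Chemicals are tested on human DIO1 without cells for 3 h. Uninhibited enzyme frees iodide, which speeds cerium(IV) reduction by arsenic and is read by spectrophotometry.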

Assay [15] has as its target Nucleoli Translocation, AR (gene 367) (UniProt P10275). In words: UPITT_HCI_U2OS_AR_TIF2_Nucleoli_Agonist: University of Pittsburgh U2OS Androgen Receptor-Transcriptional Intermediary Factor 2 (AR-TIF2) Agonism High Content Imaging Assay for Nucleoli Translocation (AID 2283998; active = hit-call score of the fitted dose curve at least 0.9, where 1 is the maximum). A digest of the protocol: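 High-content images quantify nucleolar accumulation of RFP-fused AR in cells also expressing GFP-TIF2; the endpoint is fitted as signal gain versus DMSO controls across final concentrations of 0.195 to 50 uM.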

Assay [16] addresses Ratio of Nucleoli Translocation and Cytoplasm, AR (gene 367) (UniProt P10275). In words: UPITT_HCI_U2OS_AR_TIF2_Nucleoli_Cytoplasm_Ratio_Antagonist: University of Pittsburgh U2OS Androgen Receptor-Transcriptional Intermediary Factor 2 (AR-TIF2) Antagonism High Content Imaging Assay for Ratio of Nucleoli Translocation and Cytoplasm (AID 2283999; active = hit-call score of the fitted dose curve at least 0.9, where 1 is the maximum;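 also: antagonists lower the DHT-driven ratio of nucleolar to cytoplasmic red signal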). A digest of the protocol: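 Read-out is the ratio of nucleolar to cytoplasmic AR-RFP fluorescence, imaged by high-content microscopy in U2OS cells coexpressing TIF2-GFP. Single-point 20 uM screen, triplicate confirmation, then 0.195–50 uM dose response; activity referenced to DHT baseline.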

Assay [17] has the same target. In words: UPITT_HCI_U2OS_AR_TIF2_Nucleoli_Cytoplasm_Ratio_Agonist: University of Pittsburgh U2OS Androgen Receptor-Transcriptional Intermediary Factor 2 (AR-TIF2) Agonism High Content Imaging Assay for Ratio of Nucleoli Translocation and Cytoplasm (AID 2284000; active = hit-call score of the fitted dose curve at least 0.9, where 1 is the maximum;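 also: hits raise the red nucleolar to cytoplasm ratio above vehicle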). The method, boiled down:
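Human osteosarcoma U2OS line, AR-RFP plus TIF2-GFP; compounds 0.195–50 uM final, 0.5% DMSO. Readout: nucleolar/cytoplasmic RFP ratio by HCI, positive direction vs DMSO baseline.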

Assay [18] is described as follows: CCTE_Harrill_HTTr_Viability_MCF7: CCTE's 6-hour Cell Viability Assessment for the High-Throughput Transcriptomics (HTTr) Platform, in MCF-7 cells cultured in DMEM + 10% fetal bovine serum, Harrill Lab (AID 2284010). A digest of the protocol: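 PI exclusion, high-content imaging; 8-pt dilution series, 6 h exposure; bidirectional fit vs DMSO (neg. ctrl/baseline); gain of signal = loss of membrane integrity.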

Inconclusive results are not listed. Calls of active or inactive are those of the source. The calls were made as follows, unless noted: active = hit-call score of the fitted dose curve at least 0.9, where 1 is the maximum; inactive = score below 0.9.

Ratio of Nucleoli Translocation and Cytoplasm, AR (gene 367), sequence (P10275 whole entry, looked up): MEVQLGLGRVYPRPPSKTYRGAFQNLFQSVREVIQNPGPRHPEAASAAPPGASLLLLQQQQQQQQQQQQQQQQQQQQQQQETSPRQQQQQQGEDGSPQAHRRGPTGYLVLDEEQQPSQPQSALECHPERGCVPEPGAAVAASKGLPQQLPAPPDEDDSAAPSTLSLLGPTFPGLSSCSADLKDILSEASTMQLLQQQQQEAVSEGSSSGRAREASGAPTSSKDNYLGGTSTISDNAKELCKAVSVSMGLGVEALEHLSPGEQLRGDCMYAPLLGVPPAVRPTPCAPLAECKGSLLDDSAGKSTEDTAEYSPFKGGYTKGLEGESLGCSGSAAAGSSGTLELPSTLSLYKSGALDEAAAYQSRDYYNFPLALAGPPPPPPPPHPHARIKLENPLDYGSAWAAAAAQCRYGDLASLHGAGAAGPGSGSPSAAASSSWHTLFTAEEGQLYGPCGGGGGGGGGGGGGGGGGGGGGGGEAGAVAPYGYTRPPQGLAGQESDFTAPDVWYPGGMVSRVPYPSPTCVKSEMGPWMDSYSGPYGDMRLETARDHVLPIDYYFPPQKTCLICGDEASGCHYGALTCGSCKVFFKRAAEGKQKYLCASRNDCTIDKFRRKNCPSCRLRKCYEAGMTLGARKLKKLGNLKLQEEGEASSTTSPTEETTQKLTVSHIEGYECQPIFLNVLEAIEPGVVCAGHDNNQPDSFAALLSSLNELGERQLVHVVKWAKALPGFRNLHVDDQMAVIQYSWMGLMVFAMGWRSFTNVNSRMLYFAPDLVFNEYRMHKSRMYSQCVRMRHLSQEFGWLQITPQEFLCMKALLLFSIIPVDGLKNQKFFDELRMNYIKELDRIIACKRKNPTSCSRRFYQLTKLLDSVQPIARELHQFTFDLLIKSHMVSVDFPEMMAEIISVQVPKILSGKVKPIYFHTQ
Nucleoli Translocation, AR (gene 367), sequence (P10275 whole entry, looked up, the tested form may be a part): as the sequence (P10275 whole entry, looked up) above

As for `C1CNCCN1`, the compound was classed as inactive in assay [1], in [2], in assay [3], in [4], in assay [5] and in assay [6]. In addition, the call in assay [7], in assay [8], in [9], in assay [10], in [11] and in [12] was inactive. In addition, the compound was classed as inactive in [13] and in [14].

For the compound `CCCCCCCCCCCCc1ccc(O)cc1`, the AC50 in the assay with DIO1 (gene 1733) is 31.5 µM (active).

Consider `C=C1C[C@H]2[C@@H]3C=C(C)C4=CC(=O)CC[C@]4(C)[C@H]3CC[C@]2(C)[C@@]1(OC(C)=O)C(C)=O`, for which the AC50 in assay [15] is 4 µM (active). Moreover, the outcome in assay [16], in [17], in [3] and in assay [4] was inactive.

With `Oc1ccc(-c2ccccc2)c(Cl)c1`, the AC50 in [15] is 13.4 µM (active). For the same compound, the outcome in assay [16], in assay [17], in [18], in assay [3] and in [4] was inactive.

In the case of `N#Cc1ccc(C(c2ccc(C#N)cc2)n2cncn2)cc1`, the outcome in assay [15], in [17] and in [3] was inactive.

Consider `CCCCC(CC)COC(=O)/C=C/c1ccc(OC)cc1` (stereo unspecified), for which the result in [15] and in assay [17] was inactive.

As to `CC(=O)OC1CCCCC1C(C)(C)C` (stereo unspecified), the outcome in assay [17], in [3] and in assay [4] was inactive.

For `CCCCCCCOC(=O)c1ccc(O)cc1`, in the assay with DIO1 (gene 1733), the half-maximal activity concentration (AC50) was 75 µM (active).

As for `CCC(C)c1ccccc1` (stereo unspecified), the result in assay [15], in [17], in assay [3] and in [4] was inactive.

As to `Cc1ccc(C)c(OCCCC(C)(C)C(=O)O)c1`, the compound was called inactive in [15], in [16], in assay [17], in assay [3] and in assay [4].

For the compound `CC(C)C(=O)OCCc1ccccc1`, the compound was called inactive in [1], in assay [2], in [5], in assay [6], in [7] and in [8]. The call in assay [9], in assay [10], in [11], in assay [12] and in assay [14] was inactive. For the same compound, the AC50 in assay [13] was 0.0213 µM (active).

`Cc1c(C(=O)c2c[nH]n(C)c2=O)ccc(S(C)(=O)=O)c1C1=NOCC1`: the outcome in [1], in assay [2], in [18], in assay [3], in assay [4] and in [5] was inactive. Moreover, the result in assay [6], in [7], in [8], in assay [9], in assay [10] and in assay [11] was inactive. In addition, the compound was classed as inactive in [12], in assay [13] and in [14].
